Records with an inconclusive call do not appear. Where a call stands in place of a potency, no number is given. A number with no mark means an inactive call. Activity calls are given as the source filed them. Calls follow the shape of the full dose curve.
assay: Nuclear factor erythroid 2-related factor 2/antioxidant responsive element (Nrf2/ARE) small molecule agonists: luciferase reporter gene qHTS assay in human keratinocytes (AID 1919969); settings: KeratinoSens HaCaT ARE-luciferase, luminescence, 24 h; series mostly up to 92.4 µM; also: nearly all actives have a fitted effect of over 35% in size
Description: National Center for Advancing Translational Sciences [NCATS]
Division of Preclinical Innovation [DPI]
U.S. Environmental Protection Agency [EPA]
National Institutes of Environmental Health Sciences [NIEHS]
National Toxicology Program [NTP]
U.S. Food and Drug Administration [FDA]
Oxidative stress has been implicated in the pathogenesis of a variety of diseases ranging from cancer to neurodegeneration. The antioxidant response element (ARE) signaling pathway plays an important role in the amelioration of oxidative stress. The KeratinoSens (Givaudan, Switzerland) is an in vitro test method which quantifies luciferase induction as a measure of activation of Keap1-Nrf2-antioxidationt/electrophile response element (ARE) dependant pathway in HaCaT human keratinocytes stably transfected with a selectable plasmid. The KeratinoSens assay is a cell-based assay with a reporter cell line to detect potential skin sensitizers by their ability to induce the Nrf2/ARE-response. The activation of the report gene under culture conditions can be detected by ONE-Glo Luciferase Assay System (Promega, Madison, WI). This cell line has been used to screen the Tox21 10K compound library to identify agonists that induce oxidative stress. The cytotoxicity of the Tox21 compound library against the KS-ARE cell line was tested in parallel by measuring the cell viability using CellTiter- Fluor assay system (Promega, Madison, WI) in the same wells.
HaCaT derived cell line KeratinoSens were dispensed at 1,500 cells/5uL/well in 1536-well white wall/solid bottom plates using a Multidrop Combi (ThermoFisher Scientific, Waltham, MA) dispenser. After the assay plates were incubated at 37 C/5% CO2 for 5 h, 23 nL of compounds dissolved in DMSO, positive controls or DMSO only was transferred to the assay plate by a pintool workstation (Kalypsys, San Diego, CA). The plates were incubated at 37 C/5% CO2 for 23 h, followed by addition of 1uL/well of CellTiter-Fluor reagent into the assay plates using a Flying Reagent Dispenser (Aurora Discovery, San Diego, CA) for cell viability readout that measures cytotoxicity. After 1 h incubation at 37 C/5% CO2 the fluorescence intensity was measured using a ViewLux (PerkinElmer, Shelton, CT) plate reader. Then 4uL/well of One-Glo were added using a Flying Reagent Dispenser. After the plates were incubated at room temperature for 30 min, the luminescence intensity in the assay plates was measured using ViewLux plate reader.
Potency is read from the fitted curve at half-maximal effect.

Structure (SMILES)	Potency	activity, positive = activation
CCOc1cccc(N)c1	inactive	
CCCCCCCCCCCCCCCC[N+](C)(C)CCN(Cc1ccc(OC)cc1)c1ncccn1	inactive	
CCC1=C(C)CN(C(=O)NCCc2ccc(S(=O)(=O)NC(=O)NC3CCC(C)CC3)cc2)C1=O (stereo not given)	inactive	
CCNc1nc(NC(C)(C)C)nc(OC)n1	inactive	
O=C(Oc1ccccc1C(=O)O)c1ccccc1O	inactive	
Clc1nnc(Cl)c2ccccc12	6.08 µM (active)	
CC(C(=O)O)c1ccc2c(c1)CC(=O)c1ccccc1S2 (stereo not given)	inactive	
[O]=[Bi]		29.8% [at 8.39 µM]
CCCCC(CC)CN1C(=O)C2C3C=CC(C3)C2C1=O (stereo not given)	54.5 µM (active)	
CNc1c2c(nn1C)CCCC2	inactive	
C/C=C(/C(=C/C)c1ccc(O)cc1)c1ccc(O)cc1	inactive	
O=C(CO)[C@@H](O)[C@H](O)[C@H](O)CO	inactive	
CN(C)C(=O)C1(N2CCCCC2)CCN(CC[C@@]2(c3ccc(Cl)c(Cl)c3)CN(C(=O)c3ccccc3)CCO2)CC1	inactive	
Nc1nc(-c2ccc([N+](=O)[O-])cc2)cs1	inactive	
O=C(/C=C/c1ccc(O)c(O)c1)O[C@@H]1C[C@](O)(C(=O)O)C[C@@H](O)[C@H]1O	inactive	
O=[N+]([O-])c1c(Cl)cc(Cl)cc1Cl	inactive	
Nc1ccc(S(=O)(=O)O)cc1	inactive	
CCCCOC(=O)C(C)O (stereo not given)	inactive	
CC(C)CCOC(=O)CC(C)C	inactive	
Cc1nc2n(c(=O)c1CCN1CCC(C(=O)c3ccc(F)cc3)CC1)CCS2	inactive	

Structure (SMILES)	Potency	activity, positive = activation
CCOC(=O)C1=NN(c2ccc(Cl)cc2Cl)C(C)(C(=O)OCC)C1 (stereo not given)	inactive	
Cc1cccc2sc(N)nc12	inactive	
CCCCCCC(=O)OCC	inactive	
CC(=O)Nc1ccc(OCC(O)CNC(C)C)cc1 (stereo not given)	inactive	
CCCCOc1ccc(C(=O)CCN2CCCCC2)cc1	inactive	
CC(=O)Nc1ccc(S(=O)(=O)Nc2cc(C)on2)cc1	inactive	
CC(=O)Nc1ccc(C)cc1C	inactive	
CCOCCn1c(C2CCN(CCc3ccc(C(C)(C)C(=O)O)cc3)CC2)nc2ccccc21	inactive	
COC(C)(C)CCCC(C)CC=O (stereo not given)	inactive	
CC(C)C[P+](C)(CC(C)C)CC(C)C	inactive	
CC(C)(C)c1n[nH]c(=S)n(N)c1=O	inactive	
CCCCCCCCN1CCCC1=O	inactive	
CCCC(C)c1ccccc1O (stereo not given)	inactive	
CC1=CP(=O)(c2ccccc2)CC1 (stereo not given)	inactive	
CCOC(=O)CC(=O)c1cc(F)c(Cl)nc1Cl	inactive	
C=Cc1ccccc1C=C	inactive	
Cc1c(F)cc2c(=O)c(C(=O)O)cn3c2c1CCC3C (stereo not given)	inactive	
CC[N+](C)(CC)CCOC(=O)C(O)(c1ccccc1)C1CCCCC1 (stereo not given)	inactive	
N#Cc1ccc(C/C(=N/NC(=O)Nc2ccc(OC(F)(F)F)cc2)c2cccc(C(F)(F)F)c2)cc1	inactive	
OCC(CO)(CO)COCC(CO)(CO)CO	inactive	
